# CHT inh: human CHT choline transport inhibition | Q9GZV3 | CHT-expressing cells, membrane potential dye, choline response; hits give low values | B-score at 10 µM | 310,000 compounds, 0.86% hits;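 active means B-score over 3 SD under the library average, and starting fluorescence ratio not unusually high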;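 further: choline stimulus applied at its EC90 after an EC20 pre-addition; B-score computed on integrated fluorescence ratio after choline addition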
# IDE cell inh: inhibitors of human insulin-degrading enzyme in cells. 320,000 compounds, 0.41% hits. HEK cells, FAbetaB cleavage, fluorescence polarization. inhibition, % at 5.59 µM. AID 434962. P14735;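 active means percent inhibition above the average of all tested compounds plus 3 SD, set per screening campaign, cut at about 16% in these data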;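 further: IDE supplied by intact live HEK cells; FP after avidin binding of uncleaved biotin substrate so inhibition keeps polarization high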
# TMEM16A inh: mouse TMEM16A channel inhibition, primary screen | HEK293 TMEM16A/YFP iodide influx fluorescence, ionomycin | normalized B-score (activity score, 25-100; higher = stronger inhibition) at 10 µM | 310,000 compounds, 1.2% hits;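 active means ratio plate-corrected score three or more library SD toward inhibition, starting fluorescence score within five deviations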;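 further: score derived from kinetic fluorescence span divided by baseline fluorescence per well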
# Target sequence (Q8BHY3 whole entry, looked up): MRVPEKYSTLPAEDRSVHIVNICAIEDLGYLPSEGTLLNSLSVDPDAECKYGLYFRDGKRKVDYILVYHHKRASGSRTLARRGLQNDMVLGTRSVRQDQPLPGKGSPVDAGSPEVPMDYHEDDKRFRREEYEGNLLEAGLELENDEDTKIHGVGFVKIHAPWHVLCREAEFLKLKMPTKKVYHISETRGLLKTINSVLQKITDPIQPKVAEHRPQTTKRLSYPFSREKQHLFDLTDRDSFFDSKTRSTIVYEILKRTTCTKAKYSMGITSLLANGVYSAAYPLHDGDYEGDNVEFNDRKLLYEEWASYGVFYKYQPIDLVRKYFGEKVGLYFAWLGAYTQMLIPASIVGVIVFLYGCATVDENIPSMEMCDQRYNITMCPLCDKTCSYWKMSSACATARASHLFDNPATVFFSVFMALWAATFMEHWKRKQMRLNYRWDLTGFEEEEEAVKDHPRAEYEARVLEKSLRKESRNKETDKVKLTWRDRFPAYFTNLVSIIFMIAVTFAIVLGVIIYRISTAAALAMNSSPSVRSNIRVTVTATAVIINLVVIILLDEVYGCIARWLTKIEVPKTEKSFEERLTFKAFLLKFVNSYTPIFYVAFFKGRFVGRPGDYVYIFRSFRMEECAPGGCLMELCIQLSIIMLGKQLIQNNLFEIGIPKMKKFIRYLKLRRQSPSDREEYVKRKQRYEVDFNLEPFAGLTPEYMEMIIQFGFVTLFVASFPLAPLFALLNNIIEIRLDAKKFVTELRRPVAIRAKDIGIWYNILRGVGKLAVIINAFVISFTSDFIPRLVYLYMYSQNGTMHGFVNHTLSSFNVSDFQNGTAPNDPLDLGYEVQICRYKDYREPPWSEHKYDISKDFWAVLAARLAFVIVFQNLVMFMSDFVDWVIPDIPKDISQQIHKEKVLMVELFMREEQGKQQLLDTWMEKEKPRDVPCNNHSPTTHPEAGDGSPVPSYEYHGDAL
# CHT PAM: allosteric activators of human choline transporter CHT | CHT-expressing cells, membrane potential dye, choline EC20; hits give high values; LV-AA mutant CHT in HEK293 cells | AID 488977 | Q9GZV3 | B-score at 10 µM | 310,000 compounds, 0.49% hits;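 active means initial fluorescence not abnormally high and integrated response B-score, plate-corrected, over 3 SD above library mean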
# IDE act: IDE (human) activation, cell-based. P14735. HEK cells, FAbeta-B cleavage, fluorescence polarization; 0% vehicle, 100% cell-free pure enzyme wells. activation, % at 5.96 µM. 340,000 compounds, 0.073% hits;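 active means activation above the mean of all tested compounds plus 3 SD, set per screening campaign, cut at about 17% in these data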
# TMEM16A act: mouse TMEM16A channel activation, primary screen; B-score at 10 µM; Q8BHY3; HEK293 TMEM16A/YFP-H148Q/I152L, iodide quench fluorescence; hits give low values; 340,000 compounds, 0.3% hits;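 active means fluorescence-ratio B-score plate-corrected deviation score at least 3 library SD below zero, with starting fluorescence score within 5 deviations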;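 further: channel opened by trigger with iodide after compound preincubation; score built on the fluorescence ratio of max minus min over baseline; more negative score means more quench and so TMEM16A activation or potentiation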
# TMEM16A reconf: re-confirmation of mouse TMEM16A chloride channel inhibitors; shares compounds with TMEM16A inh; HEK293 TMEM16A/YFP-H148Q, iodide quench fluorescence; ionomycin added to raise cell calcium; inhibition, % at 10 µM; 2,300 compounds, 39% hits; AID 652189;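 active means mean duplicate percent inhibition, scaled so buffer wells are 0 and the reference blocker 100, over three buffer SD above buffer mean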
# HEK293 Ca mobil: alters calcium mobilization in TMEM16A HEK293 cells, counter-screen; shares compounds with TMEM16A inh; TMEM16A/YFP HEK293, Fluo4 calcium mobilization; calcium response (% of ionomycin), % at 10 µM; 2,300 compounds, 2% hits; AID 652231;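 active means duplicate-averaged calcium signal over 20% of the ionomycin maximum, relative to buffer baseline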;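 further: each well's signal is peak minus trough fluorescence divided by its pre-addition baseline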
# YFP-HEK293 quench: counter-screen for TMEM16A inhibitors: effect in parental YFP-HEK293 cells. YFP ratio F(max-min)/F0 at 10 µM. 2,300 tested, under 10 active. shares compounds with TMEM16A inh. iodide YFP quench, ionomycin;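 active means yellow fluorescent protein signal ratio exceeding the buffer control mean by over 5 SD of those controls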;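 further: ratio is mean of duplicate wells from kinetic YFP trace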
# ClC-1 rat inh: rat ClC-1 inhibition, TMEM16A specificity screen. CHO ClC-1-YFP, iodide influx fluorescence quench; iodide control reads 0, buffer control 100. ratio percent, % at 10 µM. 2,300 tested, under 10 active. shares compounds with TMEM16A inh;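 active means duplicate-mean ratio percent above the mean of iodide-only control wells, which defines zero, plus 5 of their SD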;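 further: higher percent means stronger block of ClC-1 iodide influx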
# Numbers stand for hits; . = inactive; / = not tested or not shown. An excerpt weighted towards active compounds, which were near 2.7% of everything screened.
SMILES,CHT inh,IDE cell inh,TMEM16A inh,CHT PAM,IDE act,TMEM16A act,TMEM16A reconf,HEK293 Ca mobil,YFP-HEK293 quench,ClC-1 rat inh
COc1ccc(/C=C2\COc3ccccc3C2=O)cc1OC,.,.,.,.,.,.,/,/,/,/
O=S(=O)(NC1CCCCC1Nc1ccc(Cl)cc1)c1ccccc1 (centres undefined),.,.,25,.,.,.,.,.,.,.
CCOc1ccccc1NC(=O)c1nc(S(=O)(=O)Cc2ccccc2)ncc1Cl,.,.,.,.,.,.,/,/,/,/
CCOC(=O)C1=CNS(=O)(=O)NC1c1ccc(C(=O)OC)cc1 (centres undefined),/,/,/,/,.,.,/,/,/,/
C[C@H](O)C(=O)C1=Nc2c(nc(N)[nH]c2=O)NC1,.,.,.,.,.,.,37%,89%,.,.
C=CCN(CC=C)C(=O)Nc1cc(Cl)ccc1OC,.,.,25,.,.,.,.,.,.,.
C[C@@H](C(=O)NCCc1ccccc1)N1C(=O)N2CCc3c([nH]c4ccccc34)[C@@]2(C)C1=O,.,.,.,.,.,.,/,/,/,/
CC1=C([N+](=O)[O-])C(c2ccccc2)C2=C(N1)c1ccccc1C2=O (centres undefined),.,.,25,.,.,.,38%,.,.,.
O=[N+]([O-])c1ccc(N2N=C(c3ccco3)CC2c2ccccc2)cc1 (centres undefined),.,22,.,.,.,.,27%,.,.,.
Cc1nc(NCc2ccc3c(c2)OCO3)c2oc3ccccc3c2n1,.,.,25,.,.,.,.,.,.,.
COc1ccc(-c2noc(CCC(=O)Nc3cccnc3)n2)cc1,.,.,.,.,.,.,/,/,/,/
CC(Oc1ccc(Br)cc1)c1nc2c3ccccc3nc(=S)n2[nH]1 (centres undefined),.,.,25,.,.,.,33%,.,.,.
O=C(CN1C(=O)C(=O)N(C2CCCC2)C1=O)Nc1ccc(Cl)cc1C(F)(F)F,/,.,/,/,.,.,/,/,/,/
COc1ccc2oc(C(=O)OCC(=O)N(C)CC(=O)Nc3ccc(F)cc3)c(C)c2c1,.,.,.,.,.,.,/,/,/,/
CCN(CC)CCNC(=O)c1ccc2c(c1NCCO)C(=O)c1ccccc1C2=O,.,.,.,.,/,/,/,/,/,/
O=C(O)c1cn(-c2ccc(F)cc2)c2cc(Cl)c(F)cc2c1=O,.,.,.,.,.,.,/,/,/,/
c1ccc(OCc2nc(-c3ccncc3)no2)cc1,.,.,.,.,.,.,/,/,/,/
Oc1cccc(C(O)CNCc2ccc(-c3ccccc3)cc2)c1 (centres undefined),.,.,.,.,.,.,/,/,/,/
O=C(COC(=O)C1=COCCO1)Nc1ccc([N+](=O)[O-])cc1C(F)(F)F,/,.,/,/,.,.,/,/,/,/
CCCCOc1ccc(C(=O)N2CC(C)OC(C)C2)cc1 (centres undefined),.,.,.,.,.,.,.,.,.,.
Cc1ccc(S(=O)(=O)CC(=O)Nc2ncc([N+](=O)[O-])s2)cc1,.,.,25,.,.,.,38%,.,.,.
OCCCn1c(-c2ccccc2)csc1=Nc1ccccc1,.,.,100,.,.,.,28.0%,.,.,.
